Measured values reported in publication PMC7862700, “An all-to-all approach to the identification of sequence-specific readers for epigenetic DNA modifications on cytosine”.

Legend:
Assay in all cases: DAPPL (digital affinity profiling via proximity ligation, sequencing); 10 mM Tris-HCl pH 7.5, 50 mM NaCl, 1 mM DTT, 4% glycerol, room temperature, 30 min; GST-TFs on glutathione beads, 16-mer random dsDNA library, 0.1% formaldehyde crosslink after washing; high values mean tight binding
FLI1 = biological target: T1, FLI1 (Homo sapiens, UniProt Q01543 1-452); conditions: protein: recombinant; tags: N-terminal GST; dsDNA, one strand shown
T1 sequence: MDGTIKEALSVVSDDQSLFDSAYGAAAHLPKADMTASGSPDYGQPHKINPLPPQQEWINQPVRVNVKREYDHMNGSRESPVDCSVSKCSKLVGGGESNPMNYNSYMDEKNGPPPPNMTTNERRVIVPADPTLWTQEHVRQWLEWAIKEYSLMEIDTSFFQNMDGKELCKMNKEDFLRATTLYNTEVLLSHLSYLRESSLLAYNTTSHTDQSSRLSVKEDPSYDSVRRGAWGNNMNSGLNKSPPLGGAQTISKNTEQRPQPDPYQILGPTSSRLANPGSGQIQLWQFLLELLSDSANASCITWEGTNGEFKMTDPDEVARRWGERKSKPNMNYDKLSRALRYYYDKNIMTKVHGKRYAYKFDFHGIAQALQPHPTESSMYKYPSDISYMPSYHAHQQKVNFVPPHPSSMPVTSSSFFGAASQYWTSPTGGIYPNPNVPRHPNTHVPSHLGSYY
Procedure, shortened: (§1)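 Yeast served to express human transcription factors as GST fusions, which were then captured on glutathione beads and labelled with DNA barcodes. Pooled with a tag-only sample, they were incubated with 200 nmole of a 16-mer random double-stranded DNA library for 30 min at room temperature in Tris/NaCl/DTT/glycerol buffer, washed, crosslinked with 0.1% formaldehyde, ligated by proximity, amplified by PCR and sequenced. Dividing each hexamer's read frequency for a factor by its frequency for the tag-only sample gives the binding signal.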

ELK1 = biological target: T2, ELK1 (Homo sapiens, UniProt P19419 1-428); conditions: protein: recombinant; tags: N-terminal GST; dsDNA, one strand shown
T2 sequence: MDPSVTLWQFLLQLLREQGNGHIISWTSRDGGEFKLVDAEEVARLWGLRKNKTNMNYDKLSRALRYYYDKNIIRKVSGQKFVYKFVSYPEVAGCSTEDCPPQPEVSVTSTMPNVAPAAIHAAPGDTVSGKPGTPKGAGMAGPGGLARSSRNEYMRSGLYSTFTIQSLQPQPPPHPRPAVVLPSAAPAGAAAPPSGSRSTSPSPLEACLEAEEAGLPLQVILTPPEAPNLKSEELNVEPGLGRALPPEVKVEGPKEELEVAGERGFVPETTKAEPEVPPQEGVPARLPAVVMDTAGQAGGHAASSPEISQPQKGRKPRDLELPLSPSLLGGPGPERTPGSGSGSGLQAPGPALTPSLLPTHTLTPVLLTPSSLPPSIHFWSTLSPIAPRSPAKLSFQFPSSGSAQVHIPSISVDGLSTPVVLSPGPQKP
Procedure, shortened: as §1

GABPA = biological target: T3, GABPA (Homo sapiens, UniProt Q06546 1-454); conditions: protein: recombinant; tags: N-terminal GST; dsDNA, one strand shown
T3 sequence: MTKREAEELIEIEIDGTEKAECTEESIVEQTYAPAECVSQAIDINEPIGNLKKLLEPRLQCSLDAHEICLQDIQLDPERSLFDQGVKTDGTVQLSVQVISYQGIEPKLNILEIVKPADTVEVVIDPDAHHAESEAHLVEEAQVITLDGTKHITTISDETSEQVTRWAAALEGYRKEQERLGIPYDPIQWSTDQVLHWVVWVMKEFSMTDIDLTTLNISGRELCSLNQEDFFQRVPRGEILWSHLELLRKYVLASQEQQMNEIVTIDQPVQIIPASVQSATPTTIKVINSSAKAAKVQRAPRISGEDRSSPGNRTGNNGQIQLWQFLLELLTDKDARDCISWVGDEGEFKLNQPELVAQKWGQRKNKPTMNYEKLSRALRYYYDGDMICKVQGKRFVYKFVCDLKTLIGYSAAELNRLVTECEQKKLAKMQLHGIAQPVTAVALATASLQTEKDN
Procedure, shortened: as §1

ERG = biological target: T4, ERG (Homo sapiens, UniProt P11308 1-479); conditions: protein: recombinant; tags: N-terminal GST; dsDNA, one strand shown
T4 sequence: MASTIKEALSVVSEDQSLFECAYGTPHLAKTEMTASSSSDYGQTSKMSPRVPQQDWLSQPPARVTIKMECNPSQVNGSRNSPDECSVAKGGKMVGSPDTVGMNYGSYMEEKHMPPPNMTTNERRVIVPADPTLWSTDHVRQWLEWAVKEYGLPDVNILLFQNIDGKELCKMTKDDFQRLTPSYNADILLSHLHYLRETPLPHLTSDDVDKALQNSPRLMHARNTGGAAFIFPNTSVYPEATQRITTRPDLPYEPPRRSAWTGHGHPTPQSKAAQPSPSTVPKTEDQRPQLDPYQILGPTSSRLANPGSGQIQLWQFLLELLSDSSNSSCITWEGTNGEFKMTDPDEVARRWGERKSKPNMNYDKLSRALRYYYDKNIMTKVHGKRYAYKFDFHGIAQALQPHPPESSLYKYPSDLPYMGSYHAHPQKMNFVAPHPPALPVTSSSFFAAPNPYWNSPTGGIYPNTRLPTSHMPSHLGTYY
Procedure, shortened: as §1

ELF1 = ELF1 (Homo sapiens, UniProt P32519 1-619); conditions: protein: recombinant; tags: N-terminal GST; dsDNA, one strand shown
Chain of ELF1 (P32519 whole entry): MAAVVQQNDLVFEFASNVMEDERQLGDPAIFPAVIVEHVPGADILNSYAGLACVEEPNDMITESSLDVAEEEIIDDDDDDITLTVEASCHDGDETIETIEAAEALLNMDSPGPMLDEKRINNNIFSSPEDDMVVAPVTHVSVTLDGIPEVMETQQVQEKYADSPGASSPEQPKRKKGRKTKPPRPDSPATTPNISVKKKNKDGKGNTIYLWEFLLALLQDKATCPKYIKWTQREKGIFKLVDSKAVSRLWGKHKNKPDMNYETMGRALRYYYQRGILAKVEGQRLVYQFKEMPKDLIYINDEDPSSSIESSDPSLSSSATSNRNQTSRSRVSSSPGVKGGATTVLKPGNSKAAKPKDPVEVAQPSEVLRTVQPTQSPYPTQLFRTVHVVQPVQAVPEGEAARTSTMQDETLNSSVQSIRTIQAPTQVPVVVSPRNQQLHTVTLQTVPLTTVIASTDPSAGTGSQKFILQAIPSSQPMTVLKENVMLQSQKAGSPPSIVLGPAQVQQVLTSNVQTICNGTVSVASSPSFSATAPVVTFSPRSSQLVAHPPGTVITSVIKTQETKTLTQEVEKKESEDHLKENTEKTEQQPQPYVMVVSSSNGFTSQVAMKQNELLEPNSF
Procedure, shortened: as §1

EHF = biological target: T5, EHF (Homo sapiens, UniProt Q9NZC4 1-300); conditions: protein: recombinant; tags: N-terminal GST; dsDNA, one strand shown
T5 sequence: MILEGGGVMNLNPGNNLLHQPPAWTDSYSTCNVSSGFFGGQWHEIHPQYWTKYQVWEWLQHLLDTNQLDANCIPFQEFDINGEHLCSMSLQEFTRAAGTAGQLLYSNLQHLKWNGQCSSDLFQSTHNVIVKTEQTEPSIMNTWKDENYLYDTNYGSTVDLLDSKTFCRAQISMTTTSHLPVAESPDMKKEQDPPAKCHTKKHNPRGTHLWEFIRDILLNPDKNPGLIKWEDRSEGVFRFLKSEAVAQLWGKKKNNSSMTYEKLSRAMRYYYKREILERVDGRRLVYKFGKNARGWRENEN
Procedure, shortened: as §1

SPI1 = SPI1 (Homo sapiens, UniProt P17947 1-270); conditions: protein: recombinant; tags: N-terminal GST; dsDNA, one strand shown
Procedure, shortened: as §1

SPIB = SPIB (Homo sapiens, UniProt Q01892 1-262); conditions: protein: recombinant; tags: N-terminal GST; dsDNA, one strand shown
Chain of SPIB (Q01892 whole entry): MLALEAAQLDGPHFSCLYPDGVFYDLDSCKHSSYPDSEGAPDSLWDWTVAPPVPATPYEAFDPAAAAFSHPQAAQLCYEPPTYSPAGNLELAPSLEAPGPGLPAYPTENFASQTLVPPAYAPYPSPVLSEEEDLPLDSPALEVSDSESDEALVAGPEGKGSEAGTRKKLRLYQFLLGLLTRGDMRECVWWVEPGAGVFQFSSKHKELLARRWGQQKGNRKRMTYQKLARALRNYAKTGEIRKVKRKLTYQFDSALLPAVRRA
Procedure, shortened: as §1

ELK3 = biological target: T6, ELK3 (Homo sapiens, UniProt P41970 1-407); conditions: protein: recombinant; tags: N-terminal GST; dsDNA, one strand shown
T6 sequence: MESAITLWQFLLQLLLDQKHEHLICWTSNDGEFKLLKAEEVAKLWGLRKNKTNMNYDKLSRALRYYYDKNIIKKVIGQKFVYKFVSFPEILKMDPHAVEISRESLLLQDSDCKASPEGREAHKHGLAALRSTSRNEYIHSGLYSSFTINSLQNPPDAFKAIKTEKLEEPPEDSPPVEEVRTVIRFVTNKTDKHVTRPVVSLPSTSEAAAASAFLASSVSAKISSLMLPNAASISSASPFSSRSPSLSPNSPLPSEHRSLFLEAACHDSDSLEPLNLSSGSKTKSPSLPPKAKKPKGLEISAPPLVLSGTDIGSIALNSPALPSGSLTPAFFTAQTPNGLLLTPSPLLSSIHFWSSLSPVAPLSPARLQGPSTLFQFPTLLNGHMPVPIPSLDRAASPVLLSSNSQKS
Procedure, shortened: as §1

FEV = biological target: T7, FEV (Homo sapiens, UniProt Q99581 1-238); conditions: protein: recombinant; tags: N-terminal GST; dsDNA, one strand shown
T7 sequence: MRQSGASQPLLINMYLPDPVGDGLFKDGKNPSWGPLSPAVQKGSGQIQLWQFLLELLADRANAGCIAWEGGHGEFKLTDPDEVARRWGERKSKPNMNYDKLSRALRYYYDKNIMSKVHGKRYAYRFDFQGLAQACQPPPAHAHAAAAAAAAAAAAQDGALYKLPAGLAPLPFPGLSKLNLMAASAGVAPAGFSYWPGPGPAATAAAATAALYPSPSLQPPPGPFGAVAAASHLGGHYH
Procedure, shortened: as §1

ETV5 = ETV5 (Homo sapiens, UniProt P41161 1-510); conditions: protein: recombinant; tags: N-terminal GST; dsDNA, one strand shown
Chain of ETV5 (P41161 whole entry): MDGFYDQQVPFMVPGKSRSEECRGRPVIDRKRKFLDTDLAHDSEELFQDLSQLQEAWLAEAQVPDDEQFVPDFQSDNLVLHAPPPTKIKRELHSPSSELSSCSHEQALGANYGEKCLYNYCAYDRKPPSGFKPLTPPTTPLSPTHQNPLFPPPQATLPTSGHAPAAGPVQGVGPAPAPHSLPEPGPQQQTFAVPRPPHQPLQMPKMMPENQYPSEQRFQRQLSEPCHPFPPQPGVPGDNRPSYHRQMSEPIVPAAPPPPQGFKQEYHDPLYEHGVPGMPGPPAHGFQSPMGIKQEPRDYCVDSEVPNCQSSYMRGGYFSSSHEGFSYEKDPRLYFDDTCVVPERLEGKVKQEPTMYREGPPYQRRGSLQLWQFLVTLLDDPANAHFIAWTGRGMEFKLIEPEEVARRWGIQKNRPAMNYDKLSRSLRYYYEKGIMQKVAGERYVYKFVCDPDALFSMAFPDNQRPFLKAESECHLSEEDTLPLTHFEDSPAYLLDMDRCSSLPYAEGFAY
Procedure, shortened: as §1

HSF1 = HSF1 (Homo sapiens, UniProt Q00613 1-529); conditions: protein: recombinant; tags: N-terminal GST; chain copies: 3; dsDNA, one strand shown
Chain of HSF1 (Q00613 whole entry): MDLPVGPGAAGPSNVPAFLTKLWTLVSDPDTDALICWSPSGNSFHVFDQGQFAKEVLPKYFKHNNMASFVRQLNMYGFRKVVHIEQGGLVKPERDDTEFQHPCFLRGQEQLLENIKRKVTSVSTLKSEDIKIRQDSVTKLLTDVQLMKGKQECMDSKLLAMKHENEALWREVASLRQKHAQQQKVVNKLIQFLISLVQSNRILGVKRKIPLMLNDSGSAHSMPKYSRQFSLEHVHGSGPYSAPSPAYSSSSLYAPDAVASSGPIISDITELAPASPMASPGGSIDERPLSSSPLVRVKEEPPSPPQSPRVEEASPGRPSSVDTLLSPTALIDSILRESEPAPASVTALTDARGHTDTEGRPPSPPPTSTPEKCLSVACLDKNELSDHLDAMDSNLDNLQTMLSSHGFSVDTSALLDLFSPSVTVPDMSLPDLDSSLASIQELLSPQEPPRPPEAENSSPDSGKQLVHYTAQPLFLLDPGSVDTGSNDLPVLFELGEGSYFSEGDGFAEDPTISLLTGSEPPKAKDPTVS
Procedure, shortened: as §1

SPIC = biological target: T8, SPIC (Homo sapiens, UniProt Q8N5J4 1-248); conditions: protein: recombinant; tags: N-terminal GST; dsDNA, one strand shown
T8 sequence: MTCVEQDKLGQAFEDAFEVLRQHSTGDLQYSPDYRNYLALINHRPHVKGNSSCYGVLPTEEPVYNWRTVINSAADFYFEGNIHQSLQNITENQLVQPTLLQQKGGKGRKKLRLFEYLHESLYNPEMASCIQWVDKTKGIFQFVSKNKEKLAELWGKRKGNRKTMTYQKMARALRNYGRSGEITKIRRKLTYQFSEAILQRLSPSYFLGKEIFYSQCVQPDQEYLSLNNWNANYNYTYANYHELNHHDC
Procedure, shortened: as §1

ELF4 = ELF4 (Homo sapiens, UniProt Q99607 1-663); conditions: protein: recombinant; tags: N-terminal GST; dsDNA, one strand shown
Chain of ELF4 (Q99607 whole entry): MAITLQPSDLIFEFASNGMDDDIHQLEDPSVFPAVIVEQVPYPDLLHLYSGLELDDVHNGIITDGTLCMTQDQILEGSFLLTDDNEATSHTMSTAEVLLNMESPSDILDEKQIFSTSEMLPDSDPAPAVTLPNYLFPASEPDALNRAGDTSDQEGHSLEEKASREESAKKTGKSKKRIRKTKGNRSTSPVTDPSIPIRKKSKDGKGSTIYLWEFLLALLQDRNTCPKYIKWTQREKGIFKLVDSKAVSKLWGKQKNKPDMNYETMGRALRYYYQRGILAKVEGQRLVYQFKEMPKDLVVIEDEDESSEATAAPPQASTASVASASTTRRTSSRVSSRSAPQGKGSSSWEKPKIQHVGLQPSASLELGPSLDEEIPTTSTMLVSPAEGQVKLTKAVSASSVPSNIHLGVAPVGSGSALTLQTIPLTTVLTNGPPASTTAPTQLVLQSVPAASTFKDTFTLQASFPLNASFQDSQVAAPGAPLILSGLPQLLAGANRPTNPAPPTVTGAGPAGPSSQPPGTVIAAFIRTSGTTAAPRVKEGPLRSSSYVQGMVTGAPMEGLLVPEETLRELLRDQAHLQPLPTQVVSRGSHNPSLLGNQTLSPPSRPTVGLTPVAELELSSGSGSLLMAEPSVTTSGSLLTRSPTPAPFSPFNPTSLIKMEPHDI
Procedure, shortened: as §1

ELK4 = biological target: T9, ELK4 (Homo sapiens, UniProt P28324-2 1-405); conditions: protein: recombinant; tags: N-terminal GST; dsDNA, one strand shown
T9 sequence: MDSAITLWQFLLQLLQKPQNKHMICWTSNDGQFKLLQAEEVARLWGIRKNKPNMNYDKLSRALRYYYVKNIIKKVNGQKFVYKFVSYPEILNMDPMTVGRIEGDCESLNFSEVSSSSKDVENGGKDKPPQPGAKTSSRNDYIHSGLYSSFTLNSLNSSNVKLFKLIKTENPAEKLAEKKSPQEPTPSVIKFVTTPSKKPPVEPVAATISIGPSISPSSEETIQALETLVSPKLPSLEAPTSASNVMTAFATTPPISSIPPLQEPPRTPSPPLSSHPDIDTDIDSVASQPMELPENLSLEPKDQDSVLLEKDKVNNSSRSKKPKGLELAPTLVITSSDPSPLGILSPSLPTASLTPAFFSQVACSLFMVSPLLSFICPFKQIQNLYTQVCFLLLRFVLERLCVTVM
Procedure, shortened: as §1

ETV2 = biological target: T10, ETV2 (Homo sapiens, UniProt O00321 1-342); conditions: protein: recombinant; tags: N-terminal GST; dsDNA, one strand shown
T10 sequence: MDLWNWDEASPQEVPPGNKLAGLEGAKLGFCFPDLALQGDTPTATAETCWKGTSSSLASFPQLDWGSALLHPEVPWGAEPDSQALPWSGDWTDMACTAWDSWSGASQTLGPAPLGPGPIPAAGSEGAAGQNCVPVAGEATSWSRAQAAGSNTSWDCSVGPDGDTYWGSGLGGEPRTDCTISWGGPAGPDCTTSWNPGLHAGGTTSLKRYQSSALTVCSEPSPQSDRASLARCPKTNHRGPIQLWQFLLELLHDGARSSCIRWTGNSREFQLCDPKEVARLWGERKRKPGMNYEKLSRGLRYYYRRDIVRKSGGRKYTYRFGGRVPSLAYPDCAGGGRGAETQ
Procedure, shortened: as §1

ELF3 = biological target: T11, ELF3 (Homo sapiens, UniProt P78545 1-371); conditions: protein: recombinant; tags: N-terminal GST; dsDNA, one strand shown
T11 sequence: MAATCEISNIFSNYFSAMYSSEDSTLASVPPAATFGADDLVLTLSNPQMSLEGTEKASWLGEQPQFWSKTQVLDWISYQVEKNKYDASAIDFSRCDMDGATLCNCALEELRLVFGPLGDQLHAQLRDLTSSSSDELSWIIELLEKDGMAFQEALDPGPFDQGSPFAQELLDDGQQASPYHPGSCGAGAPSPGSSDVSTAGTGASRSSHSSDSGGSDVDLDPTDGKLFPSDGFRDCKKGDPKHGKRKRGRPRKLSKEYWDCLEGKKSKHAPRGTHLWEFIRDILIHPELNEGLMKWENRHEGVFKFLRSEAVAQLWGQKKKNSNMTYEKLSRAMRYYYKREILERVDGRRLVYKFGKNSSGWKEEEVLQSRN
Procedure, shortened: as §1

CRX = CRX (Homo sapiens, UniProt O43186 1-299); conditions: protein: recombinant; tags: N-terminal GST; dsDNA, one strand shown
Chain of CRX (O43186 whole entry): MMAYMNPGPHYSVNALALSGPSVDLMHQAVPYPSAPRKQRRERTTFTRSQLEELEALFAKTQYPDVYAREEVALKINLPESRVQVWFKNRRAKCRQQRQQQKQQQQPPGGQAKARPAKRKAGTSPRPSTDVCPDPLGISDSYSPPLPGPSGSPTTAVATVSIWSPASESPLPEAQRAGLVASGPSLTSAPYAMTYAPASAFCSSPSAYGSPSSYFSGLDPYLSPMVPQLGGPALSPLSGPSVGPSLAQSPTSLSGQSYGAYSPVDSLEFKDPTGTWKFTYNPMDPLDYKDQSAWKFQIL
Procedure, shortened: as §1

ETV1 = ETV1 (Homo sapiens, UniProt P50549 1-477); conditions: protein: recombinant; tags: N-terminal GST; dsDNA, one strand shown
Chain of ETV1 (P50549 whole entry): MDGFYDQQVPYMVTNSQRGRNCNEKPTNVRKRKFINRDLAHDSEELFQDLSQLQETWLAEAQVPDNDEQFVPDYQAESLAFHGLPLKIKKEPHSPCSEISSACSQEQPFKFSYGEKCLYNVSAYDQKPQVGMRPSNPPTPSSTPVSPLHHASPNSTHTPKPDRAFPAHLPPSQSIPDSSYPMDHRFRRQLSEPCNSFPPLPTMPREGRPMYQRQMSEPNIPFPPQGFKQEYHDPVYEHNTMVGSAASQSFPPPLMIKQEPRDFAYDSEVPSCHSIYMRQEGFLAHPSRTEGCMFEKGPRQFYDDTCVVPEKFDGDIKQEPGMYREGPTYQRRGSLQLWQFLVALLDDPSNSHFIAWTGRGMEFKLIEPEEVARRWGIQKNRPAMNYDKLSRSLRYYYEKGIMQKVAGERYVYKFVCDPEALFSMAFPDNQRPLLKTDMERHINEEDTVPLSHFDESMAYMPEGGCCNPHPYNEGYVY
Procedure, shortened: as §1

CTCACA
binding signal (FLI1): 1.29 fold enrichment (6-mer frequency, TF over GST control) | binding signal (ELK1): 1.3 fold enrichment (6-mer frequency, TF over GST control) | binding signal (GABPA): 1.38 fold enrichment (6-mer frequency, TF over GST control) | binding signal (ERG): 1.34 fold enrichment (6-mer frequency, TF over GST control) | binding signal (ELF1): 1.35 fold enrichment (6-mer frequency, TF over GST control) | binding signal (EHF): 1.42 fold enrichment (6-mer frequency, TF over GST control) | binding signal (SPI1): 1.27 fold enrichment (6-mer frequency, TF over GST control) | binding signal (SPIB): 1.38 fold enrichment (6-mer frequency, TF over GST control) | binding signal (ELK3): 1.41 fold enrichment (6-mer frequency, TF over GST control) | binding signal (FEV): 1.44 fold enrichment (6-mer frequency, TF over GST control) | binding signal (ETV5): 1.31 fold enrichment (6-mer frequency, TF over GST control) | binding signal (HSF1): 1.08 fold enrichment (6-mer frequency, TF over GST control) | binding signal (SPIC): 1.23 fold enrichment (6-mer frequency, TF over GST control) | binding signal (ELF4): 1.32 fold enrichment (6-mer frequency, TF over GST control) | binding signal (ELK4): 1.34 fold enrichment (6-mer frequency, TF over GST control) | binding signal (ETV2): 1.35 fold enrichment (6-mer frequency, TF over GST control) | binding signal (ELF3): 1.3 fold enrichment (6-mer frequency, TF over GST control) | binding signal (CRX): 1.12 fold enrichment (6-mer frequency, TF over GST control) | binding signal (ETV1): 1.2 fold enrichment (6-mer frequency, TF over GST control)
